Calls of active or inactive are those of the source. The calls were made as follows: active = hit-call score of the fitted dose curve at least 0.9, where 1 is the maximum; inactive = score below 0.9.
Assay: BSK_LPS_PGE2: BioMAP Diversity Plus: LPS Assay for Prostaglandin E2 (PGE2) Biomarker Activity (AID 2283082)
Conditions: primary human HUVEC with PBMC; actives raise or lower the signal
Protocol: BSK_LPS is a cell-based, multiplexed-readout assay that uses umbilical vein endothelium and peripheral blood mononuclear cells, a human vascular primary cell co-culture, with measurements taken at 24 hours after chemical dosing in a 96-well plate.BSK_LPS_PGE2 is an assay component measured in the BSK_LPS assay. It measures PGE2 antibody related to regulation of gene expression using ELISA technology.Data from the assay component BSK_LPS_PGE2 was analyzed into 1 assay endpoint. This assay endpoint, BSK_LPS_PGE2, was analyzed with bidirectional fitting relative to DMSO as the negative control and baseline of activity. Using a type of binding reporter, gain or loss-of-signal activity can be used to understand changes in the signaling as they relate to the gene PTGER2. Furthermore, this assay endpoint can be referred to as a primary readout, because this assay has produced multiple assay endpoints where this one serves a signaling function. To generalize the intended target to other relatable targets, this assay endpoint is annotated to the gpcr intended target family, where the subfamily is rhodopsin-like receptor.
The levels of cell surface (or secreted, indicated by the prefix "s") biomarker endpoints were measured by ELISA. Overt cytotoxicity to cells in confluent adherent cultures (all systems other than the BT system) was assessed by measuring total protein levels using sulforhodamine B (SRB) staining in parallel cultures at the time of biomarker measurements, indicated as SRB endpoints. For proliferation assays for adherent cell types, individual cell types are cultured at sub-confluence and relative cell numbers quantified by SRB staining at time points optimized for each system (48 h: 3C and CASM3C systems; 72 h: BT and HDF3CGF systems; 96 h: SAg system). SRB was performed by staining cells with 0.1% SRB after fixation with 10% TCA and reading wells at 560 nm.Viability and proliferation of PBMC (T cells) was quantified by Alamar Blue reduction for the SAg and BT systems. For PBMC viability (referred to as PBMC Cytotoxicity within the assay endpoint names), cells were plated (75,000/well in a 96-well plate) and then chemical samples added for 1 h before addition of activators, SEB and TSST-1 (20 ng/mL final concentration each). Cells were incubated for 90 h. Then, Alamar Blue (20 uL/well) (Invitrogen, Cat DAL1100) was added for 6 h, and the plates were read with a fluorescence microplate reader at 546/580 nm (excitation/emission). For PBMC proliferation, cells were plated and activated as above but incubated for only 16 h prior to addition of Alamar Blue. Plates were read after 6 h.

SMILES	outcome	AC50
CC(C)(OOC(C)(C)c1ccccc1)c1ccccc1	inactive	
ClCCOCCCl	inactive	
CC(O)CCO (stereo not given)	inactive	
c1ccc(N=Nc2ccccc2)cc1	inactive	
COc1cc(C=O)cc2c1[C@H](COC(N)=O)[C@]1(OC(C)=O)ON2C[C@H]2[C@@H]1N2C(C)=O	inactive	
O=Cc1ccco1	inactive	
Cc1ccc(N)c(N)c1		20 µM (active)
CN(C)c1ccccc1	inactive	
OCCOCCO	inactive	
N#CC(Br)Br	inactive	
C[C@]12C=CC3=C4CCC(=O)C=C4CC[C@H]3[C@@H]1CC[C@@H]2O		7.31 µM (active)
O=[N+]([O-])C(Br)(CO)CO	inactive	
Cc1ccc(N=C=O)cc1N=C=O	inactive	
CS(=O)(=O)NC(=O)c1cc(Oc2ccc(C(F)(F)F)cc2Cl)ccc1[N+](=O)[O-]	inactive	
Nc1ccc(Oc2ccc(N)cc2)cc1		12.7 µM (active)
CC(C)(C)OOC(C)(C)CCC(C)(C)OOC(C)(C)C	inactive	
CCCCOC(=O)c1ccccc1C(=O)OCc1ccccc1		8.72 µM (active)
Cc1cc(N=Nc2ccccc2C)ccc1N		3.97 µM (active)
CN(C)C(=O)Nc1ccc(Cl)cc1	inactive	
COP(=S)(OC)SCN1C(=O)c2ccccc2C1=O	inactive	

SMILES	outcome	AC50
C[N+](C)(C)CC1CO1 (stereo not given)	inactive	
O=C(Oc1ccc(Br)cc1)N1CCN2CCC1CC2	inactive	
CN(C)c1ccc(C(=O)c2ccc(N(C)C)cc2)cc1		2.63 µM (active)
CCCCCOC(=O)c1ccccc1C(=O)OCCCCC		17.7 µM (active)
CCCCCCCCn1sccc1=O		0.857 µM (active)
c1ccc(C2CO2)cc1 (stereo not given)	inactive	
COC(=O)c1ccccc1N	inactive	
CCNS(=O)(=O)C(F)(F)C(F)(F)C(F)(F)C(F)(F)C(F)(F)C(F)(F)C(F)(F)C(F)(F)F	inactive	
Cc1cccc(N)c1N		20 µM (active)
Clc1ccc(Cl)c(Cl)c1	inactive	
CC(C)(C)C(O)(CCc1ccc(Cl)cc1)Cn1cncn1 (stereo not given)	inactive	
CO[C@@H]1[C@H](OC(=O)NC(=O)CCl)CC[C@]2(CO2)[C@H]1[C@@]1(C)O[C@@H]1CC=C(C)C		6.2 µM (active)
O=C(O)C1C2CCC(O2)C1C(=O)O (stereo not given)	inactive	
c1ccc(NNc2ccccc2)cc1		10.6 µM (active)
Nc1ccc(N=Nc2ccccc2)cc1		3.55 µM (active)
O=C1CCCO1	inactive	
CN(C)[C@@H]1C(=O)C(C(N)=O)=C(O)[C@@]2(O)C(=O)C3=C(O)c4c(O)cccc4[C@@](C)(O)[C@H]3C[C@@H]12	inactive	
CCC[CH2][Sn]([Cl])([CH2]CCC)[CH2]CCC	inactive	
ClC1=C(Cl)[C@]2(Cl)[C@H]3[C@H]([C@@H]4C=C[C@H]3C4)[C@@]1(Cl)C2(Cl)Cl	inactive	
Brc1ccc(Oc2ccccc2)cc1	inactive	

Source: PubChem BioAssay (EPA / NIEHS)
